# Reference: PubChem BioAssay AID504714 (Sanford-Burnham Center for Chemical Genomics, 2011)
# Among all 1,000 compounds or so, fewer than 10 were called active. The rule behind the calls is not given here. Only a sample is shown.
# Assay: E. coli UDG inhibitors, confirmation, counter-screen for APOBEC3A inhibitor project, biochemical, single concentration, fluorescence, FAM/TAMRA oligo (AID 504714)
# Conditions: UDG counterscreen, FAM/TAMRA uracil oligo fluorescence; at 20 µM; stronger effect = higher value
row,SMILES,inhibition
1,CCCN1C2=C(C(=O)CCC2)C(c2ccc(O)c(Br)c2)C2=C1CCCC2=O,0.9% (inactive)
2,COc1ccc(CNc2nnnn2C)cc1,-2.73% (inactive)
3,CCN1C(=NCC(C)C)N[C@@H](CCc2ccccc2)[C@H](C(=O)NCC(C)C)[C@H]1C,-1.61% (inactive)
4,COC(=O)C[n+]1cccc2ccccc21,-1.97% (inactive)
5,N#Cc1ccsc1NC(=O)CN1CCN(S(=O)(=O)c2cc(Cl)ccc2Cl)CC1,-0.63% (inactive)
6,COc1ccc(Br)cc1CN(C)C(=O)C1CC(=O)N(C2CCCC2)C1 (centres undefined),1.84% (inactive)
7,COCCCn1c(Cc2csc(Nc3cccc(Cl)c3)n2)nnc1SCC(=O)OC1CCCCC1,5.59% (inactive)
8,COc1ccc(CCNC(=O)COC(=O)/C=C/c2cccs2)cc1OC,-1.3% (inactive)
9,COc1ccccc1CCNC(=O)C1CCN(C(=O)/C=C/c2ccccc2)CC1,2% (inactive)
10,CCCCNC(=O)CSc1nc2ccc(NC(=O)CSc3nnc(N)s3)cc2s1,-1.96% (inactive)
11,CC(C)CCOc1ccc(C(=O)C[N+]2(C)CCOCC2)cc1,1.5% (inactive)
12,O=C(c1ccc(CS(=O)(=O)c2ccccc2)o1)N1CCN(c2ccccc2)CC1,-1.02% (inactive)
13,COC(=O)C1=C(C)N(Cc2ccccc2)C(=NCCCOC(C)C)N[C@H]1c1ccccc1,-3.67% (inactive)
14,CC1(C)CC(N2CCN(C(c3ccccc3)c3ccccc3)CC2)=CC(=[N+]2CCCCC2)C1,-2.53% (inactive)
15,S=C(Nc1cccnc1)Nc1ccccn1,-1.6% (inactive)
16,CC1(C)Oc2ccc3ccc(=O)oc3c2/C(=C/NCCO)C1=O,-2.48% (inactive)
17,NS(=O)(=O)c1cc(C(=O)OCC(=O)NNC(=O)c2ccccc2)ccc1Cl,5.01% (inactive)
18,O=C1c2oc3ccccc3c(=O)c2C(c2cccc(O)c2)N1c1ccccn1 (centres undefined),3.41% (inactive)
19,CSc1nnc(SCc2nc3sc(C(=O)O)c(C)c3c(=O)[nH]2)s1,-3.34% (inactive)
20,CCn1c(SCC(=O)Nc2cccc(F)c2)nnc1-c1cc2cc(Br)ccc2o1,6.96% (inactive)
21,CCOC(=O)c1ccc(NC(=O)CSc2ncccn2)cc1,1.35% (inactive)
22,Cc1ccc(CCCOC(=O)C[N+]2(C)CCCCC2)cc1,0.55% (inactive)
23,C[N+](C)(CCCCCC[N+](C)(C)CCCN1C(=O)c2cccc3cccc(c23)C1=O)CCCN1C(=O)c2cccc3cccc(c23)C1=O,1.2% (inactive)
24,CC(Oc1ccc(F)cc1)C(=O)Nc1cc(S(=O)(=O)N2CCOCC2)ccc1N1CCN(C)CC1 (centres undefined),-3.61% (inactive)
25,C=CC1=C(C(=O)O)N2C(=O)[C@@H](NC(=O)/C(=N/OCC(=O)O)c3csc(N)n3)[C@H]2SC1,-3.4% (inactive)
26,O=C(COC(=O)c1cnc(Cl)c(Cl)c1)NCc1ccco1,0.62% (inactive)
27,Cc1ccc(C(=O)N/N=C\c2cc(Br)c(Br)o2)cn1,2.94% (inactive)

row,SMILES,inhibition
1,CC(C)c1ccc(/C=C2\NC(=O)NC2=O)cc1,-1.04% (inactive)
2,CC[n+]1cc(C)ccc1/C=C/c1ccc(N(C)C)cc1,-2.09% (inactive)
3,CS(=O)(=O)c1ccc2c(c1)SC1=NC(=O)/C(=C/c3ccco3)C(=N)N12,1.37% (inactive)
4,CC(=O)Nc1ccc(NC(=O)C2CCCN(S(=O)(=O)c3ccc(Cl)cc3)C2)cc1 (centres undefined),7.05% (inactive)
5,CCNC(=O)COC(=O)CCNC(=O)c1cccc(C)c1,-0.25% (inactive)
6,CC(=O)Nc1ccc(Nc2cc(C)nc(Nc3ccc(NC(C)=O)cc3)n2)cc1,4.81% (inactive)
7,CCCCCCCC[n+]1cccc(C(=O)N2c3c(nc(N)[nH]c3=O)NC(C)C2C)c1 (centres undefined),-1.86% (inactive)
8,C[n+]1ccc(C(=O)NCc2ccccc2)cc1,-2.62% (inactive)
9,CCN1C(=NCCc2cccnc2)N[C@@H](c2ccccc2)[C@H](C(=O)OC)[C@H]1C,-0.96% (inactive)
10,O=C(Nc1cccc(-c2nc3ccccc3[nH]2)c1)c1ccc(C(=O)Nc2cccc(-c3nc4ccccc4[nH]3)c2)cc1,-1.03% (inactive)
11,CC(/C=C/c1ccccc1)=N\NC(=O)C1CC1(C)c1ccccc1 (centres undefined),1.23% (inactive)
12,Cc1cc2c(cc1C)[n+](C)cn2CC(O)COCC1CC=CCC1 (centres undefined),4.84% (inactive)
13,Cc1csc(SCC(=O)Nc2sccc2C#N)n1,-2.94% (inactive)
14,COc1ccc(C)cc1NC(=O)CCCN1C(=O)NC(C)(C)C1=O,2.69% (inactive)
15,CCN(CC)CCCNC(=O)CCn1nc(-c2ccc(Cl)cc2)ccc1=O,-0.02% (inactive)
16,N#Cc1ncc(C(F)(F)F)cc1Oc1cccnc1,-2.52% (inactive)
17,C[N+]1(CCNC(=O)/C=N/O)CCCCC1,2.37% (inactive)
18,CSc1nnc(-c2ccncc2)n1CCCN1CCCC1=O,2.58% (inactive)
19,C[N+]1(CC(O)COc2ccccc2)CCN(C(=O)c2ccc([N+](=O)[O-])cc2)CC1 (centres undefined),-0.77% (inactive)
20,CCCc1nc(-c2cc3cc(C)ccc3[nH]c2=O)no1,-1.41% (inactive)
21,CCN1C(=NCc2ccc(OC)cc2)N[C@@H](CCc2ccccc2)[C@H](C(=O)NCc2ccc(OC)cc2)[C@H]1C,2.26% (inactive)
22,CCS(=O)(=O)c1ccc(-c2cccc(NC(=O)c3ccc(Br)o3)c2)nn1,-1.58% (inactive)
23,COc1ccc(Cc2nnc(NC(=O)c3ccc(OC)cc3OC)s2)cc1,2.26% (inactive)
24,Cc1nnc(N/N=C/c2ccccn2)[nH]c1=O,3.44% (inactive)
25,COc1ccccc1-c1noc(CSc2nc(C)cc(=O)[nH]2)n1,-1.99% (inactive)
26,N#Cc1ccccc1CN1C(=O)S/C(=C/c2cccn2-c2cccc(C(=O)O)c2)C1=O,-1.19% (inactive)
27,CC[n+]1c(C)n(-c2ccccc2)c2ccc(NC(C)=O)cc21,-1.23% (inactive)
